High-throughput results (PubChem)
Shown are actives, neighbours in structure and some others; about 3.7% of the full set was active somewhere.
TIM10 inh – growth inhibitors of isogenic TIM10 control yeast, primary screen, counter-screen for tim10-1 yeast inhibitor project, luminescence, uHTS | hit rate 1.4% among 330,000 | S. cerevisiae TIM10 strain growth, BacTiter-Glo luminescence, 24 h | inhibition, % at 10 µM | AID 463195, 2010;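 active means inhibition of 40% or more at the single tested concentration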;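 further: wild-type TIM10 isogenic control strain grown at permissive 25 °C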
Rce1 inhib – yeast Rce1p protease inhibitors, primary screen, biochemical, fluorescence, cell-free homogeneous; AID 2563, 2010; calls only; hit rate 0.27% among 290,000; yeast membranes, quenched prenylated peptide cleavage fluorescence; CAAX prenyl protease 2 (Saccharomyces cerevisiae (strain ATCC 204508 / S288c)), Q03530;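 active means fall in fluorescence gain of 50% or more versus controls, with final raw signal at or below 3038400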;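 further: plate controls were neutral control wells for no effect and wells lacking membranes for full effect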
Target sequence (Q03530 whole entry, looked up): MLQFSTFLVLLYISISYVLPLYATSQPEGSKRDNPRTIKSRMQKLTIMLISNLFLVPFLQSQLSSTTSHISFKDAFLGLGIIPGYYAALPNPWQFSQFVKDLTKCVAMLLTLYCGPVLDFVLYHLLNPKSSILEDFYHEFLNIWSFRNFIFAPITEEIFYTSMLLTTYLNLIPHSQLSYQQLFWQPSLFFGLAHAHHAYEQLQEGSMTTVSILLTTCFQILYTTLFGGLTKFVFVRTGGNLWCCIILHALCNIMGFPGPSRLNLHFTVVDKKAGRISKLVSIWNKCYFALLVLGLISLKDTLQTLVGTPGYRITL
tim23-1 inh – growth inhibitors of tim23-1 mutant yeast, primary screen, luminescence, uHTS; S. cerevisiae tim23-1 growth, BacTiter-Glo luminescence, 24 h; inhibition, % at 20 µM; hit rate 1.3% among 330,000; AID 463212, 2010;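 active means growth inhibition of the mutant yeast at or above 50%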;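 further: temperature-sensitive mutant grown at 25 °C; plate controls were DMSO-treated mutant yeast for no effect and medium wells lacking yeast for full effect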
tim10-1 inh – growth inhibitors of tim10-1 mutant yeast, primary screen, luminescence, uHTS | inhibition, % at 20 µM | hit rate 2.2% among 330,000 | AID 463190, 2010 | S. cerevisiae tim10-1 ts strain growth, BacTiter-Glo, 24 h;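 active means inhibition of at least 40%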;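 further: mutant grown at 25 °C; 0% = DMSO wells with yeast and 100% = wells holding no yeast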
PfHsp90 set2 – growth inhibition of PfHsp90-expressing yeast, primary screen, antimalarial PfHsp90 inhibitor project, S. cerevisiae, BacTiter-Glo luminescence, single point, set 2. AID 504621, 2011. BacTiter-Glo ATP, 48 h; yeast lacking PDR1 and PDR3 efflux regulators. inhibition, % at 9.4 µM. hit rate 0.32% among 310,000;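 active means every replicate shows inhibition above about 80%, whatever the replicate mean, limit read from the data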;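 further: 0% = DMSO neutral controls and 100% = 20 µM radicicol positive controls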
tim23-1 conf – tim23-1 mutant yeast growth inhibitors, confirmation, luminescence, single concentration | hit rate 83% among 4,400 | S. cerevisiae tim23-1 growth, BacTiter-Glo luminescence, 24 h | shares compounds with tim23-1 inh | inhibition, % at 20 µM | AID 463218, 2010;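 active means inhibition above about 39% in either of two replicate wells at 20 µM, limit read from the data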;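 further: temperature-sensitive tim23-1 mutant grown at 25 °C; 0% = DMSO wells with yeast and 100% = medium wells without yeast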
Active calls of the source: *; i = inactive; . = not tested or not shown; + = active, no number.

SMILES	TIM10 inh	Rce1 inhib	tim23-1 inh	tim10-1 inh	PfHsp90 set2	tim23-1 conf
COc1ccc2nc(C)cc(N3CCC(C(N)=O)CC3)c2c1	-8	i	-4	11	-38	.
CCN(CCCNC(=O)Cn1ncc2c(=O)oc3ccccc3c21)c1cccc(C)c1	2	i	4	-12	8	.
O=C(NC(=S)Nc1cccc(Cl)c1N1CCCCC1)c1ccco1	34	i	51*	38	-7	29
O=C(Cn1nc(Cl)nc1Cl)c1ccccc1	-10	.	12	-4	7	.
CCc1c(C)nc2cc(-c3ccc(OC)c(OC)c3)nn2c1NCC1CC1	14	i	69*	33	10	46*
Cc1ccc2c(Cl)cc(Cl)c(OCC(=O)Nc3ccc(C)c(S(=O)(=O)N(C)C)c3)c2n1	3	i	-12	21	.	.
COc1ccc(N2CC(NC(=O)N3CCN(C(=O)c4ccco4)CC3)CC2=O)cc1OC (stereo not given)	-5	i	-2	-12	.	.
O=C(c1ccccc1NS(=O)(=O)c1ccc([N+](=O)[O-])cc1[N+](=O)[O-])N1O[C@@H]2C=C[C@H]1C2	4	.	53*	28	-18	38
CCN(CC)c1ccc(/C=N/NC(=O)c2ccc3c(c2)OCCO3)cc1	36	i	59*	13	-10	57*
Cc1ccccc1C(=O)NCC(=O)NNC(=O)c1cccc(Cl)c1	-4	.	8	-1	-2	.
Cc1cc(O)c(C(=O)/C=C/c2ccccc2)c(=O)o1	13	i	42	30	29	.
Cc1sc(NC(=O)c2ccco2)nc1-c1ccccc1	31	i	56*	35	25	72*
CCOC(=O)c1c(-c2ccccc2)oc2ccc(O)cc12	19	i	59*	13	-31	56*
CCN=C1S/C(=C\c2cn(C(C)=O)nc2-c2ccccc2)C(=O)N1CC	29	i	53*	28	.	48*
S=C(NCc1ccccc1)NCc1cccc(Cl)c1	22	i	41	31	-2	.
Cc1cccc(C2=NN(c3ccccc3)[C@H](CO)[C@H]2c2ccc(F)cc2)c1	20	.	51*	28	-22	34
O=C(Cc1ccc(NC(=O)C2CCN(C(=O)C3CC3)CC2)cc1)Nc1cccc(C(=O)N2CCCC2)c1	.	.	.	.	12	.
O=C1/C(=C/c2ccc(Br)cc2)Oc2cc(O)ccc21	29	i	56*	19	-10	51*
O=C(N/N=C/c1cc(Br)cc(Br)c1O)c1cccc(N2CCCC2=O)c1	-5	i	51*	-7	-4	56*
C[C@@H]1C=CC(=O)O[C@@H]1c1ccc(C(F)(F)F)cc1	29	i	57*	39	.	37
COc1ccc(NC(=O)C(c2cc3c(cc2[N+](=O)[O-])OCO3)N(C)C)cc1 (stereo not given)	9	i	-3	14	-6	.
O=C(NCN1C(=O)C2C3C=CC(C3)C2C1=O)Nc1nccs1 (stereo not given)	8	i	-6	7	7	.
Cc1ccc(CSc2nnc(-c3cccs3)n2C)cc1	25	i	43	23	-18	.
Oc1ccc(/C=N/N=C(c2ccccc2)c2ccccc2)c(O)c1O	.	.	.	.	4	.
COC(=O)CCC(=O)OC1(C)C(=O)C2=CN(Cc3ccc(OC)cc3)C(c3ccc(OC)cc3)=CC2=C(Br)C1=O (stereo not given)	-2	i	8	-5	-1	.
SMILES	TIM10 inh	Rce1 inhib	tim23-1 inh	tim10-1 inh	PfHsp90 set2	tim23-1 conf
CCCC(=O)Nc1ccc2c(c1)nc(CCN1CCCCC1)n2C	-2	i	1	-8	3	.
Cc1ccc(S(=O)(=O)N2C[C@@H]3[C@H]4CC[C@H](C4)[C@@H]3[C@@H](C)[C@H]2C#N)cc1	0	.	91*	18	10	40*
CC1CC(C)CN(C(=O)c2ccc3c(c2NCCO)C(=O)c2ccccc2C3=O)C1 (stereo not given)	34	i	51*	39	-10	53*
COc1cc(C(=S)N2CCOCC2)ccc1OC(=O)c1ccccc1[N+](=O)[O-]	6	i	26	8	-2	.
Cc1cc2oc(=O)cc(-c3ccccc3)c2c(C)c1-c1ccc(O)cc1	2	.	61*	21	-84	48*
Oc1ccccc1/C=N/n1c(-c2ccccc2)n[nH]c1=S	32	i	51*	17	7	39
CCN(CC)c1ccc(/C=N/NC(=O)OC)c(O)c1	26	i	59*	16	-8	36
O=C(Oc1ccccc1/C=C\C(=O)c1cc2ccccc2o1)c1cccc(F)c1	33	i	52*	30	4	58*
O=C(Nc1ccccc1C(=O)NCCc1ccc(O)cc1)c1ccco1	-4	i	5	9	16	.
COC(=O)C1=C(C)N(c2cccc3ccccc23)C(=O)C1	28	i	25	32	.	.
Cc1ccc(NC(=O)c2ccc3c(c2)OCCO3)cc1C	33	i	64*	15	14	63*
O=C(Nc1ccc(Br)c(Cl)c1)c1ccco1	36	i	62*	28	-7	72*
O=C(COc1ccccc1)N/N=C/c1ccc([N+](=O)[O-])o1	31	i	54*	39	-14	75*
O=Nc1c(-c2c(O)[nH]c3cc(Br)ccc23)[nH]c2ccccc12	32	i	51*	9	5	57*
O=C(OCc1c(-c2ccccc2)ncc2ccccc12)c1ccco1	28	.	55*	24	-8	40
Cc1cc(C)c(S(=O)(=O)NCC2CCC(C(=O)NCc3ccccn3)CC2)c(C)c1 (stereo not given)	17	i	16	4	7	.
COc1ccc(/C=N/NC(=O)CC(=O)N/N=C/c2ccc(OC)cc2)cc1	2	i	-3	16	3	.
O=c1cc(-c2ccccc2)nc2cc(-c3ccc(F)cc3)[nH]n12	-21	i	8	-13	-13	.
CCOc1ccc(/C=C/C(=O)c2c(O)c3ccccc3oc2=O)cc1	13	i	76*	5	6	32
O=c1c2c(n3cnnc3n1C1CCCCC1)-c1ccccc1CC21CCCCC1	30	i	54*	31	-23	15
O=C(Nc1ccc(C(=O)N2CCOCC2)cc1)c1ccccc1[N+](=O)[O-]	-1	i	-10	-6	0	.
Cc1cc(C(=O)CCl)c(C)n1CCc1ccccc1	37	i	66*	36	.	16
CC(C)c1ccc(C(CC(=O)O)NC(=O)c2cccs2)cc1 (stereo not given)	-6	i	7	10	14	.
CCc1cc(C(=O)Cc2ccc(F)cc2)c(O)cc1O	23	i	36	25	17	.
CCCCN(Cc1ccccc1)S(=O)(=O)c1cc(Br)cc2c1N(C(C)=O)C(C)C2 (stereo not given)	33	i	56*	23	-29	53*
C=CC[N+]1(CC=C)CCOCC1	0	i	0	10	-19	.
O=C(O)c1ccccc1C(=O)OCc1c(-c2ccccc2)ncc2ccccc12	-7	.	9	0	8	.
